# Values joined by “and” are separate entries in the source; they are usually repeats but may differ in a detail not shown here. Identical values can stand only once. The campaign covered roughly 5,500 compounds. About 2,000 (36%) were called active. Roughly 18% stayed inconclusive and do not appear here. The list shows a part of the results. Values without a mark were called inactive. Rule as the data show it: active = normalized growth mostly below about 0.91 (no sharp cut-off); inconclusive = no clear call, values can overlap the other calls; inactive = mostly above about 0.92.
# Test: chemical genetic growth profiling, strain panel (AID 1159580);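 also: tested at 20 µM; growth read once vehicle control cultures reached saturation at 30 °C; 1 = growth at the plate median or of vehicle wells; lower values mean less growth of the strain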
# Details: growth OD
smiles,measurement,setting,value
CN(C)CCCN1c2ccccc2CCc2ccc(Cl)cc21,normalized growth,"S. cerevisiae deletion strains, locus YJR066W, strain TOR1, active compounds read low",0.923
same,normalized growth,"S. cerevisiae deletion strains, locus YKL009W, strain mrt4, active compounds read low",0.971
same,normalized growth,"S. cerevisiae deletion strains, locus YKL068W, active compounds read low",0.991
same,normalized growth,"S. cerevisiae deletion strains, locus YKL085W, strain MDH1 (second series), active compounds read low",0.994
same,normalized growth,"S. cerevisiae deletion strains, locus YKL085W, strain MDH1, active compounds read low",0.994
same,normalized growth,"S. cerevisiae deletion strains, locus YKL160W, strain elf1, active compounds read low",0.993
same,normalized growth,"S. cerevisiae deletion strains, locus YKL190W, strain CNB1, active compounds read low",0.953
same,normalized growth,"S. cerevisiae deletion strains, locus YKR001C, strain vps1, active compounds read low",0.644 (active)
same,normalized growth,"S. cerevisiae deletion strains, locus YKR026C, strain gcn3, active compounds read low",1.01
same,normalized growth,"S. cerevisiae deletion strains, locus YKR091W, strain srl3, active compounds read low",1
same,normalized growth,"S. cerevisiae deletion strains, locus YLL001W, strain dnm1, active compounds read low",1.01
same,normalized growth,"S. cerevisiae deletion strains, locus YLL026W, active compounds read low",0.982
same,normalized growth,"S. cerevisiae deletion strains, locus YLL041C, strain sdh2, active compounds read low",1
same,normalized growth,"S. cerevisiae deletion strains, locus YLR027C, strain aat2, active compounds read low",0.996
same,normalized growth,"S. cerevisiae deletion strains, locus YLR039C, strain RIC1, active compounds read low",1.35 [resistant] (active)
same,normalized growth,"S. cerevisiae deletion strains, locus YLR058C, strain SHM2, active compounds read low",0.946
same,normalized growth,"S. cerevisiae deletion strains, locus YLR102C, strain apc9, active compounds read low",0.995
same,normalized growth,"S. cerevisiae deletion strains, locus YLR113W, strain HOG1, active compounds read low",0.983
same,normalized growth,"S. cerevisiae deletion strains, locus YLR221C, strain rsa3, active compounds read low",0.999
same,normalized growth,"S. cerevisiae deletion strains, locus YLR258W, strain gsy2, active compounds read low",0.961
same,normalized growth,"S. cerevisiae deletion strains, locus YLR262C, strain YPT6 (second series), active compounds read low",1.14
same,normalized growth,"S. cerevisiae deletion strains, locus YLR262C, strain YPT6, active compounds read low",1.33
same,normalized growth,"S. cerevisiae deletion strains, locus YLR268W, strain sec22, active compounds read low",0.961
same,normalized growth,"S. cerevisiae deletion strains, locus YLR320W, strain mms22, active compounds read low",1
same,normalized growth,"S. cerevisiae deletion strains, locus YLR330W, strain CHS5, active compounds read low",0.996
same,normalized growth,"S. cerevisiae deletion strains, locus YLR342W, strain FKS1 (second series), active compounds read low",0.615 (active)
same,normalized growth,"S. cerevisiae deletion strains, locus YLR342W, strain FKS1, active compounds read low",0.998
same,normalized growth,"S. cerevisiae deletion strains, locus YLR357W, strain rsc2, active compounds read low",0.974
same,normalized growth,"S. cerevisiae deletion strains, locus YLR370C, strain arc18, active compounds read low",0.993
same,normalized growth,"S. cerevisiae deletion strains, locus YLR371W, strain rom2, active compounds read low",0.984
same,normalized growth,"S. cerevisiae deletion strains, locus YLR384C, strain iki3, active compounds read low",1
same,normalized growth,"S. cerevisiae deletion strains, locus YLR418C, strain cdc73, active compounds read low",0.64 (active)
same,normalized growth,"S. cerevisiae deletion strains, locus YML016C, strain PPZ1, active compounds read low",0.978
same,normalized growth,"S. cerevisiae deletion strains, locus YML032C, strain rad52, active compounds read low",0.967
same,normalized growth,"S. cerevisiae deletion strains, locus YML120C, strain ndi1, active compounds read low",0.986
same,normalized growth,"S. cerevisiae deletion strains, locus YML124C, strain tub3, active compounds read low",0.989
same,normalized growth,"S. cerevisiae deletion strains, locus YMR058W, strain fet3, active compounds read low",0.966
same,normalized growth,"S. cerevisiae deletion strains, locus YMR078C, strain ctf18, active compounds read low",0.989
same,normalized growth,"S. cerevisiae deletion strains, locus YMR125W, strain sto1, active compounds read low",0.962
same,normalized growth,"S. cerevisiae deletion strains, locus YMR129W, active compounds read low",1
same,normalized growth,"S. cerevisiae deletion strains, locus YMR205C, strain PFK2, active compounds read low",0.979
same,normalized growth,"S. cerevisiae deletion strains, locus YMR223W, strain ubp8, active compounds read low",0.934
same,normalized growth,"S. cerevisiae deletion strains, locus YMR231W, strain pep5, active compounds read low",0.999
same,normalized growth,"S. cerevisiae deletion strains, locus YMR263W, strain SAP30, active compounds read low",0.892 and 1.04
same,normalized growth,"S. cerevisiae deletion strains, locus YMR307W, strain GAS1, active compounds read low",0.726
same,normalized growth,"S. cerevisiae deletion strains, locus YNL067W, strain RPL9B, active compounds read low",0.924
same,normalized growth,"S. cerevisiae deletion strains, locus YNL071W, strain lat1, active compounds read low",1.01
same,normalized growth,"S. cerevisiae deletion strains, locus YNL175C, strain NOP13, active compounds read low",1.07
same,normalized growth,"S. cerevisiae deletion strains, locus YNL183C, strain NPR1, active compounds read low",0.934
same,normalized growth,"S. cerevisiae deletion strains, locus YNL209W, strain ssb2, active compounds read low",0.926 (active)
same,normalized growth,"S. cerevisiae deletion strains, locus YNL224C, strain SQS1, active compounds read low",1.04
same,normalized growth,"S. cerevisiae deletion strains, locus YNL233W, strain BNI4, active compounds read low",0.877
same,normalized growth,"S. cerevisiae deletion strains, locus YNL248C, strain rpa49, active compounds read low",0.983
same,normalized growth,"S. cerevisiae deletion strains, locus YNL250W, strain rad50, active compounds read low",0.996
same,normalized growth,"S. cerevisiae deletion strains, locus YNL271C, strain bni1, active compounds read low",0.993
same,normalized growth,"S. cerevisiae deletion strains, locus YNL298W, strain CLA4, active compounds read low",0.999
same,normalized growth,"S. cerevisiae deletion strains, locus YNL307C, strain MCK1, active compounds read low",0.961
same,normalized growth,"S. cerevisiae deletion strains, locus YNL322C, strain KRE1 (second series), active compounds read low",1.01
same,normalized growth,"S. cerevisiae deletion strains, locus YNL322C, strain KRE1, active compounds read low",0.988 and 0.981
same,normalized growth,"S. cerevisiae deletion strains, locus YNR049C, strain mso1, active compounds read low",1.01
same,normalized growth,"S. cerevisiae deletion strains, locus YNR052C, strain pop2, active compounds read low",0.935
same,normalized growth,"S. cerevisiae deletion strains, locus YOL006C, strain TOP1, active compounds read low",0.311 (active)
same,normalized growth,"S. cerevisiae deletion strains, locus YOL012C, strain htz1",1.42
same,normalized growth,"S. cerevisiae deletion strains, locus YOL147C, strain pex11, active compounds read low",0.989
same,normalized growth,"S. cerevisiae deletion strains, locus YOR001W, strain rrp6, active compounds read low",0.982
same,normalized growth,"S. cerevisiae deletion strains, locus YOR061W, strain CKA2, active compounds read low",0.847 (active)
same,normalized growth,"S. cerevisiae deletion strains, locus YOR069W, strain VPS5, active compounds read low",0.984
same,normalized growth,"S. cerevisiae deletion strains, locus YOR070C, strain gyp1, active compounds read low",0.99
same,normalized growth,"S. cerevisiae deletion strains, locus YOR080W, strain dia2, active compounds read low",1
same,normalized growth,"S. cerevisiae deletion strains, locus YOR083W, strain WHI5 (second series), active compounds read low",1.1
same,normalized growth,"S. cerevisiae deletion strains, locus YOR083W, strain WHI5, active compounds read low",0.985
same,normalized growth,"S. cerevisiae deletion strains, locus YOR106W, strain vam3, active compounds read low",0.846 (active)
same,normalized growth,"S. cerevisiae deletion strains, locus YOR136W, strain idh2, active compounds read low",1.01
same,normalized growth,"S. cerevisiae deletion strains, locus YOR144C, strain elg1, active compounds read low",0.991
same,normalized growth,"S. cerevisiae deletion strains, locus YOR184W, strain ser1, active compounds read low",0.96
same,normalized growth,"S. cerevisiae deletion strains, locus YOR231W, strain MKK1, active compounds read low",0.999
same,normalized growth,"S. cerevisiae deletion strains, locus YOR265W, strain rbl2, active compounds read low",1
same,normalized growth,"S. cerevisiae deletion strains, locus YOR270C, strain vph1, active compounds read low",0.567 (active)
same,normalized growth,"S. cerevisiae deletion strains, locus YOR290C, strain snf2, active compounds read low",0.903
same,normalized growth,"S. cerevisiae deletion strains, locus YOR316C, strain cot1, active compounds read low",0.977
same,normalized growth,"S. cerevisiae deletion strains, locus YPL051W, strain arl3, active compounds read low",0.989
same,normalized growth,"S. cerevisiae deletion strains, locus YPL078C, strain atp4, active compounds read low",0.987
same,normalized growth,"S. cerevisiae deletion strains, locus YPL106C, strain sse1, active compounds read low",1.02
same,normalized growth,"S. cerevisiae deletion strains, locus YPL240C, strain hsp82, active compounds read low",0.99
same,normalized growth,"S. cerevisiae deletion strains, locus YPL241C, strain CIN2, active compounds read low",0.986 and 0.999
same,normalized growth,"S. cerevisiae deletion strains, locus YPL256C, strain CLN2, active compounds read low",1.02
same,normalized growth,"S. cerevisiae deletion strains, locus YPR119W, strain clb2, active compounds read low",0.993
same,normalized growth,"S. cerevisiae deletion strains, locus YPR141C, strain kar3, active compounds read low",0.99
same,normalized growth,"S. cerevisiae deletion strains, locus YPR163C, strain tif3, active compounds read low",0.728 (active)
same,normalized growth,"S. cerevisiae deletion strains, locus YPR167C, strain met16, active compounds read low",0.986
same,normalized growth,"S. cerevisiae deletion strains, strain wtn01, active compounds read low",0.928
same,normalized growth,"S. cerevisiae strains, strain wild type, active compounds read low",0.902
